# Screening data deposited in PubChem BioAssay by National Center for Advancing Translational Sciences (NCATS).
# BAZ2B block = blocks human BAZ2B; Q9UIF8; AlphaScreen BAZ2B-H3K14Ac peptide displacement; Potency, µM (highest dose often 114 µM), for the others: at the highest dose activity change, negative = inhibition, usual class: inhibitors; 360,000 tested, 4.4% active; AID 504333; also: % is scaled to controls: 0 for no effect and ±100 for the full control effect; nearly all actives have a fitted effect of over 60% in size
#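 In this displacement format the biotinylated H3(5-23) peptide acetylated at Lys14 serves as ligand at 50 nM, with BAZ2B at 50 nM in PBS pH 7.4 containing 0.01% Tween-20. Donor and acceptor beads are 10 ug/mL final.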
# HP1b binding inh = HP1-beta chromodomain-methylated histone interaction inhibition. P83916. AlphaScreen HP1-beta / biotin-H3K9me3 peptide binding. Potency, µM (highest dose often 114 µM), for inactives: at the highest dose activity change, negative = inhibition, usual class: inhibitors. 390,000 tested, 0.56% active; also: nearly all actives have a fitted effect of over 70% in size
# Target sequence (P83916 whole entry, looked up): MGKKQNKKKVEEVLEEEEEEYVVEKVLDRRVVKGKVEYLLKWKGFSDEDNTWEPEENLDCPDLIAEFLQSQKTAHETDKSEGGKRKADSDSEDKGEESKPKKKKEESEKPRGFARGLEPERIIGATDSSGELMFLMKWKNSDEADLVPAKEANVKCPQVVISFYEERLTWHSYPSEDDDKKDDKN
#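 AlphaScreen: HP1-beta (50 nM) preformed 30 min with biotin-H3(1-18)K9me3 peptide (50 nM) in PBS pH 7.4, 0.01% Tween-20. Compound added for 30 min at RT, then streptavidin donor/nickel chelate acceptor beads (10 ug/mL) for 30 min.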
# PLK1 PBD inh = blocks phosphopeptide binding to human PLK1 polo-box domain. Plk1 PBD binding of FITC phosphopeptide, fluorescence polarization. Potency, µM, for the others: max response, negative = inhibition, actives largely listed as inhibitors. 360,000 tested, 2.8% active. AID 720504; also: series mostly up to about 57 µM; % is scaled to controls: 0 for no effect and ±100 for the full control effect; nearly all actives have a fitted effect of over 65% in size
# JMJD2A Tudor inh = inhibitors of human JMJD2A Tudor domain; AlphaScreen JMJD2A-Tudor / H3K4me3 peptide binding; Potency, µM (highest dose often 114 µM), without a hit: at the highest dose activity change, negative = inhibition, hits mostly inhibitors; 390,000 tested, 4.4% active; also: % is scaled to controls: 0 for no effect and ±100 for the full control effect; nearly all actives have a fitted effect of over 50% in size
# Sfp inh = Sfp phosphopantetheinyl transferase inhibition; 310,000 tested, 3.5% active; Q9F4F7; Potency, µM, without a hit: largest response in the series, negative = inhibition, actives largely listed as inhibitors; Biochemical Sfp PPTase activity, qHTS;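 also: the enzyme is Sfp with the accession as filed and its product quenches rhodamine fluorescence; 0% = enzyme reaction without inhibitor and -100% = no enzyme wells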
#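 Compounds were incubated with enzyme (final 15 nM) for 15 min at room temperature before substrate addition started the reaction. Fluorescence at 525 nm excitation, 598 nm emission was recorded immediately and after 30 minutes.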
# G9a inh-1 = inhibitors of human histone lysine methyltransferase G9a; AID 504332; Q96KQ7; Potency, µM (titrated, usually from 102 µM), inactives show top-dose activity, negative = inhibition, most hits filed as inhibitors; 350,000 tested, 8.8% active; G9a H3K9 monomethylation, AlphaScreen, 2 h; also: % is scaled to controls: 0 for no effect and ±100 for the full control effect; nearly all actives have a fitted effect of over 75% in size
# Target sequence (Q96KQ7 913-1193 limits assumed): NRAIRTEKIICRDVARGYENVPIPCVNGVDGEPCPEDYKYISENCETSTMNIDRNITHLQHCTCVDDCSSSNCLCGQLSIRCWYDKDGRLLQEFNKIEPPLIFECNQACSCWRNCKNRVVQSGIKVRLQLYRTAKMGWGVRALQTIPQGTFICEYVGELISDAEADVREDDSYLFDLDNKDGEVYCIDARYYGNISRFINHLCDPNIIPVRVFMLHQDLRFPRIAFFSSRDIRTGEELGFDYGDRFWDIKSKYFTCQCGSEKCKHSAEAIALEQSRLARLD
#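 Signal arises when biotinylated H3K9 peptide, once monomethylated, bridges streptavidin donor and antibody-captured acceptor beads. Enzyme at 20 nM was preincubated 15 min with test compounds; peptide 500 nM and SAM 20 uM then reacted for 2 h.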
# G9a inh-2 = confirmation of human histone methyltransferase G9a inhibitors; 370 tested, 89% active; shares compounds with JMJD2A Tudor inh; G9a H3K9 monomethylation, AlphaScreen, 2 h; AID 588344; Potency, µM, hits mostly inhibitors; also: nearly all actives have a fitted effect of over 65% in size
# Active calls of the source: *; ? = inconclusive; / = no result given; ! = not confirmed by another sample; [ ] = remark or other dose. Hits are enriched below; roughly 12% of the tested compounds scored in any of these assays. Calls follow the shape of the dose curve; as a rule, active = well fitted curve in the direction sought with a large enough effect; inconclusive = small, poorly fitted or top-dose-only effect, or another doubt; inactive = no such curve, though single readings can be large; an effect the other way counts as inactive or inconclusive. Potency is read from the fitted curve at half-maximal effect.
SMILES,BAZ2B block,HP1b binding inh,PLK1 PBD inh,JMJD2A Tudor inh,Sfp inh,G9a inh-1,G9a inh-2
Cc1ccc(NC(=O)Cn2c(=O)n(Cc3ccc4c(c3)OCO4)c(=O)c3ccc(C(=O)NC4CCCCC4)cc32)c(C)c1,/,26.7%,/,-7.7%,/,7.3%[59 µM],/
CN(C)C(=O)C#Cc1ccccc1,-0.2%,19.0%,-0.5%,0.7%,11.0%,0.4%,/
CCOc1cc(CNCCSc2nnnn2C)cc(Cl)c1OCc1ccc(Cl)cc1,0.5%,39.3%,/,8.6%,/,9.0%[59 µM],/
CCS(=O)(=O)N1CCN(Cc2ccccc2OC)CC1,22.4µM*,?,1.5%,3.16µM*,28.2µM*,2.51µM*,?
Cc1ccc(-n2nc3ccc(N)cc3n2)cc1,-35.5%,-8.7%,4.3%,-6.0%,-2.4%,?,0.252*
CCc1ccc(NC(=O)N(CCCN2CCOCC2)Cc2cccs2)cc1,11.0%,39.9%,-8.4%,-25.5%,11.7%,7.7%,/
Cc1noc(C)c1COc1ccccc1C(=O)NC(C)c1ccc(F)cc1 (stereo unspecified),/,20.7%,-1.9%,-14.2%,/,/,/
O=C(CSc1cccc[n+]1[O-])Nc1ccccc1Oc1ccccc1,-20.5%,?,29.9µM*,50.1µM*,39.8µM*,2µM*,2*
O=C(COc1ccccc1)Nc1nnc(S(=O)(=O)Nc2ccccc2)s1,1.41µM*!,46.0%,-2.8%,?,19.5%,?,?
COc1ccccc1OCCNc1cc(N2CCCCC2)ccc1[N+](=O)[O-],?,?,2.5%,?,-5.0%,?,/
Cc1ccc(OCCC(=O)NNC(=O)c2ccc(Br)cc2)cc1,/,13.2%,-5.0%,-20.5%,/,/,/
CC(C(=O)N1CCCCC1)N(C)CC(=O)Nc1cccc(F)c1 (stereo unspecified),15.8µM*,-21.7%,0.2%,25.1µM*,/,?,44.7*
CCNCCC(CCC(C)C)c1ccc2c(c1)OCO2 (stereo unspecified),79.4µM*,-6.5%,9.5%,?,?,1.58µM*,11.2*
Cc1cccc(OCC(=O)N(C)CCc2ccccn2)c1,35.5µM*,?,-3.8%,?,-11.7%,?,10*
CC(NS(=O)(=O)c1ccc(Cl)cc1)C(=O)OCC(=O)Nc1ccc(N(C)C)cc1 (stereo unspecified),?,-33.9%,-4.9%,?,/,2.51µM*,3.99*
CN(C(=O)c1ccc(NC(=O)Cc2cccc(NC(=O)C3CCN(C(=O)C4CCCC4)CC3)c2)cc1)C1CCCC1,-0.5%,31.2%,3.3%,-10.6%,/,1.8%[0.501 µM],/
O=C(COc1ccc(Cl)cc1Cl)NCC1(N2CCOCC2)CCCCC1,/,24.3%,-6.1%,4.1%,/,/,/
O=C(CCN1CCC(c2ccccc2)C1)c1ccc2c(c1)OCCO2 (stereo unspecified),?,13.2%,5.97µM*,-23.7%,50.1µM*,7.94µM*,5.13*
Cc1ccccc1OCc1ccc(-c2nc(C#N)c(N3CCN(c4ccccc4)CC3)o2)o1,?,8.1%,/,-31.1%,/,?,?
Cc1ccc(S(=O)(=O)N2CCCc3cc(NC(=O)c4ccc(Cl)cc4)ccc32)cc1,-13.3%,37.3%,/,-0.7%,/,5.3%[12.7 µM],/
O=C(c1cccnc1)N1CCN(Cc2ccc3c(c2)OCO3)CC1,50.1µM*,?,-7.4%,6.31µM*,?,?,7.1*
O=c1oc2ccccc2cc1-c1nnc(Nc2ccc(Cl)cc2Cl)s1,3.3%,12.4%,/,-23.5%,/,10.1%[59 µM],/
COc1ccc(-n2nc3cc(C)c(N)cc3n2)cc1Cl,79.4µM*,14.7%,-12.5%,56.2µM*,79.4µM*,0.708µM*,0.502*
O=[S+]([O-])(c1ccc2c(c1)OCCO2)N1CCN([S+](=O)([O-])c2c(F)cc(Br)cc2F)CC1,/,/,/,-9.6%,/,/,/
Cc1cc2nn(-c3ccc(F)cc3)nc2cc1N,-28.5%,8.2%,-22.7%,-25.3%,?,1µM*,0.564*
SMILES,BAZ2B block,HP1b binding inh,PLK1 PBD inh,JMJD2A Tudor inh,Sfp inh,G9a inh-1,G9a inh-2
CN(C)c1ccc(C(c2nnnn2CCOC(=O)Nc2ccc(Cl)cc2)N2CCOCC2)cc1 (stereo unspecified),44.7µM*,?,-4.8%,?,-8.2%,?,17.8*
Cc1ccc(CC2S/C(=C(/C#N)C(=O)NCc3ccco3)N(c3ccccc3)C2=O)cc1 (stereo unspecified),1.1%,34.5%,-9.2%,-3.7%,-12.8%,-6.9%,/
O=C(NC(=S)Nc1ccc(N2CCOCC2)cc1)c1ccc(Cl)cc1,-0.3%,-12.1%,1.5%,-10.6%,-12.2%,?,/
CC(=O)Nc1cccc(NC(=O)c2cc(-c3cccnc3)nc3ccc(Br)cc23)c1,-14.1%,-1.9%,-4.3%,-30.3%,-18.5%,-9.9%[0.501 µM],/
COC(=O)c1ccccc1NC(=O)CSc1nc2sc3c(c2c(=O)[nH]1)CCCC3,?,?,/,56.2µM*,/,?,4.08*
CCOc1ccc(S(=O)(=O)Nc2nc3ccccc3nc2N2CCN(C)CC2)cc1,-28.1%,30.0%,-0.6%,-11.7%,8.5%,?,?
CC1=NN(C(N)=S)C(=O)C1N=Nc1ccccc1Cl (stereo unspecified),-26.5%,27.4%,-29.9%,-12.8%,-5.5%,-9.2%[0.501 µM],/
CC(C)n1c(O)c(N=NC(=O)CNC(=O)Cc2ccc(Cl)cc2)c2ccccc21,-30.3%,-1.8%,-7.4%,?,8.7%,?,/
CCOc1cccc(CNc2ccc(O)cc2)c1OCc1ccccc1Cl,?,?,-6.1%,44.7µM*,-13.2%,4.47µM*,3.16*
COc1ccc(OC)c(NC(=O)c2c(NCc3ccc(C)o3)sc3c2CCCCC3)c1,-36.7%,?,/,35.5µM*,/,1.58µM*,5.13*
Cc1ccc(NC2CCCN(C(=O)c3cn4cc(Cl)ccc4n3)C2)cc1C (stereo unspecified),?,24.2%,-6.3%,0.8%,-0.1%,?,31.6*
COc1ccccc1CNC(=O)CCNS(=O)(=O)c1ccc2c(c1)CC(C)N2C(C)=O (stereo unspecified),-19.8%,58.9%,-6.8%,-8.8%,18.4%,-3.2%,/
CCn1cnc2cc(NCc3ccc(C)cc3)ccc21,?,-10.4%,-0.1%,?,-9.1%,1.58µM*,4.47*
O=C(Nc1nnc(S(=O)(=O)N2CCCCC2)s1)c1ccccc1Br,-6.7%,49.6%,-8.4%,-13.2%,22.0%,-7.7%,/
Cc1ccc(NC(=O)CN(C)Cc2c(O)ccc3ccccc23)cc1,-32.6%,-12.3%,3.77µM*,79.4µM*,-17.4%,1.41µM*,0.632*
CN(C)c1ccc(C2CC(=O)NC3=C2C(=O)CC(C)(C)C3)cc1 (stereo unspecified),-19.2%,7.8%,-5.7%,-17.4%,12.0%,?,/
CN(C)c1ccc2c(O)cc(=O)n(C)c2c1,3.3%,23.3%,-28.2%,-21.8%,-28.7%,?,/
CCCCNC(=O)Cn1c(SCc2cccc(C)c2)nc2ccncc21,/,23.9%[57 µM],/,0.0%[57.1 µM],/,/,/
CCOc1ccc(CNc2ccc3c(c2)ncn3C)cc1,?,-17.8%,-11.7%,?,-17.4%,?,1.78*
